# Results as given in PubChem BioAssay (NCI).
# About 83,000 compounds went through this panel and 20% of them were active in at least one assay; those are over-represented in the sample as a whole.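 Percent growth is the endpoint: 0 to 100 indicates growth inhibition (40 means 60% inhibition), 0 means no net growth, and negative values indicate cell death.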 Activity calls are given as the source filed them. How the source made its calls: active means growth percent below 10; inactive means the rest.
# Tested on: U251 CNS
# Experiment: NCI-60 one-dose screen, 48 h (100 = growth as untreated, 0 = no growth, -100 = all killed)
# Details: 10 µM unless noted
row,SMILES,growth
1,O=C1/C(=C/c2ccc(O)cc2)COc2ccc(-c3ccccc3)cc21,63.6% (inactive)
2,CC(=O)N1N=C(c2cccc(Nc3ccncc3)c2)CC1c1ccc2c(c1)OCO2 (stereo not given),82.8% (inactive)
3,Clc1nc(Cl)c2ncn(CCOCCn3cnc4c(Cl)nc(Cl)nc43)c2n1,-72.3% (active)
4,COc1ccc(/C=C2\COc3ccc(-c4ccccc4)cc3C2=O)cc1O,5.71% (active)
5,Cc1c2c(cc[n+]1Cc1ccccc1)c1ccc(OCC3CCCCC3)cc1n2CC1CCCCC1,-92.5% (active)
6,NC(=O)c1ncn(C2OC(CO)C(O)C2O)n1 (stereo not given),99.7% (inactive)
7,COc1cc(/C=C/C(=O)c2c(C)oc3nc[nH]c(=O)c23)ccc1O,103% (inactive)
8,COc1cc(NCCCN(CC(C)C)CC(C)C)c2ncccc2c1,96.1% (inactive)
9,O=[N+]([O-])c1cccc(-c2nc(-c3ccc(Cl)cc3Cl)cn2-c2ccccc2)c1,-60.5% (active)
10,O=C(N/N=C/c1ccc(F)cc1)c1ccccc1Nc1cccc(C(F)(F)F)c1,100% (inactive)
11,COc1ccc(Cn2nc(-c3cc(OC)c(OC)c(OC)c3)c3c2CCc2cnoc2-3)cc1OC,62.1% (inactive)
12,Fc1ccc(C2CC(c3cccc(Nc4ccncc4)c3)=NN2c2ccccc2)cc1 (stereo not given),18.9% (inactive)
13,CCn1cc(C2NC(=O)c3ccccc3N2)c2cccc(C)c21 (stereo not given),3.94% (active)
14,Cc1nc2sc(C(=O)Nc3ccccc3)c(N)c2cc1C(=O)c1ccc(C(F)(F)F)cc1,102% (inactive)
15,CC(=O)c1c(C)[nH]c(-c2nc3ccc(N4CCN(C)CC4)cc3[nH]2)c1-c1ccccc1,44.7% (inactive)
